Nine compounds from PubChem BioAssay (EPA / NIEHS) can be followed below.

Assay [1] is described as follows: ATG_XTT_Cytotoxicity: Cytotoxicity Assessment in the Attagene TRANS-FACTORIAL HepG2 Assay (AID 2283584).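 For AC50: XTT signal for cell number as viability in transfected HepG2 cells; cells exposed to compound for 24 h before reading; active means loss of viability signal versus DMSO baseline.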 Put shortly: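 HepG2 cells transiently transfected with GAL4-UAS multiple reporter units, dosed 24 h; cytotoxicity read by XTT as loss of signal versus DMSO baseline.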
The nature of assay [2]: TOX21_p53_BLA_p2_viability: Viability Assessment in the Tox21 HCT-116 p53 Agonism Beta-lactamase Assay, Phase 2 (AID 2283591).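 Note: actives lower the ATP signal meaning cytotoxicity.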 Put shortly:
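Cytotoxicity readout: CellTiter-Glo ATP luminescence, 30 min at room temperature, after the beta-lactamase read. Cells were HCT116 exposed 16 h at 37C to compounds pin-transferred at 217-fold dilution from DMSO stocks.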

The target in assay [3] is Cellular tumor antigen p53 (Homo sapiens) (UniProt P04637). Put plainly: TOX21_p53_BLA_p2_ratio: Tox21 HCT-116 p53 Agonism Beta-lactamase Assay, Ratio, Phase 2 (AID 2283592). In a few lines: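 First, HCT116 reporter cells settle for 5 h at 37C. Next, DMSO compound solutions are pinned in (217-fold dilution) and left 16 h. Finally, CCF4-AM substrate is loaded 2 h at room temperature and the 460/530 nm ratio read.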

Assay [4] in a line: TOX21_p53_BLA_p3_viability: Viability Assessment in the Tox21 HCT-116 p53 Agonism Beta-lactamase Assay, Phase 3 (AID 2283593).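 Note: cells exposed to compound for 16 h before reading.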 Put shortly: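 Cellular ATP was quantified by CellTiter-Glo luminescence, read after 30 min at room temperature. Beforehand, HCT116 cells (4000/well) received compound 5 h post-seeding, 217-fold diluted from DMSO, then incubated 16 h at 37C.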
In assay [5] the target is Cellular tumor antigen p53 (Homo sapiens) (UniProt P04637). Put plainly: TOX21_p53_BLA_p3_ratio: Tox21 HCT-116 p53 Agonism Beta-lactamase Assay, Ratio, Phase 3 (AID 2283596). Put shortly:
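Cells were seeded at 4000/well, rested 5 h at 37C, then dosed with DMSO compound solutions (217-fold dilution) for 16 h. CCF4-AM substrate was loaded for 2 h at room temperature, and the 460/530 nm emission ratio was fitted for gain of signal versus DMSO.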

A short description of assay [6]: TOX21_p53_BLA_p4_viability: Viability Assessment in the Tox21 HCT-116 p53 Agonism Beta-lactamase Assay, Phase 4 (AID 2283597).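 Note: hits lower the luminescence signal meaning cytotoxicity.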 In a few lines: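 4000 HCT116 cells per well; 5 h attachment; compounds from DMSO, 217-fold dilution; 16 h at 37C. Then CCF4-AM, 2 h RT, followed by CellTiter-Glo, 30 min RT, luminescence. Decrease = cytotoxicity.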
In assay [7] the target is Cellular tumor antigen p53 (Homo sapiens) (UniProt P04637). In words: TOX21_p53_BLA_p5_ratio: Tox21 HCT-116 p53 Agonism Beta-lactamase Assay, Ratio, Phase 5 (AID 2283599). Put shortly: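 Beta-lactamase reporter ratio (blue 460 nm over green 530 nm, 405 nm excitation) after 2 h CCF4-AM loading, in HCT-116 cells exposed 16 h at 37 C to compounds pinned at 217-fold dilution. Increases relative to DMSO baseline scored.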

The nature of assay [8]: TOX21_p53_BLA_p5_viability: Viability Assessment in the Tox21 HCT-116 p53 Agonism Beta-lactamase Assay, Phase 5 (AID 2283600). In a few lines:
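Decreased CellTiter-Glo luminescence denotes lost viability. Exposure: 16 h at 37C, 5% CO2, with compounds from DMSO stocks diluted 217-fold in wells of 4000 cells.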

The target of assay [9] is Cellular tumor antigen p53 (Homo sapiens) (UniProt P04637). In words: TOX21_p53_BLA_p4_ratio: Tox21 HCT-116 p53 Agonism Beta-lactamase Assay, Ratio, Phase 4 (AID 2283601). Put shortly:
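Signal is the blue/green (460nm/530nm) ratio of cleaved versus uncleaved CCF4-AM substrate, read after 2 h substrate loading. Cells were HCT116 carrying the p53-responsive beta-lactamase reporter, dosed 16 h at 37C, 5% CO2; CellTiter-Glo measured in parallel.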

Assay [10] can be described thus: Tanguay_ZF_120hpf_MORT_legacy: (Legacy) Oregon State University Tanguay Lab 120 Hour Post-fertilization zebrafish Assay for Mortality (AID 2283633). Put shortly: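 Dechorionated Tropical 5D wild-type zebrafish embryos, one per well from 6 hpf, static exposure in 0.64% DMSO at 28C until 120 hpf. Mortality scored as binary by brightfield microscopy at 24 and 120 hpf.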

Assay [11] is described as follows: Tanguay_ZF_120hpf_YSE_legacy: (Legacy) Oregon State University Tanguay Lab 120 Hour Post-fertilization zebrafish Assay for Yolk Sac Edema (AID 2283634). In a few lines: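 Dechorionated Tropical 5D wild-type zebrafish embryos were exposed statically, one per well, from 6 to 120 hpf at 28C in 0.64% DMSO. Yolk sac edema was scored present/absent by brightfield at 120 hpf, and dead embryos were excluded.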

The nature of assay [12]: Tanguay_ZF_120hpf_AXIS_legacy: (Legacy) Oregon State University Tanguay Lab 120 Hour Post-fertilization zebrafish Assay for Body Axis Malformation (AID 2283635).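 Note: potency for an increased fraction of larvae scored with body axis malformation.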 In a few lines: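 Dechorionated wild-type Tropical 5D zebrafish embryos, one per well, statically exposed from 6 hpf to 120 hpf at 28C in 0.64% DMSO final. Body axis malformation scored present/absent by brightfield microscopy at 120 hpf; dead embryos excluded.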

A short description of assay [13]: Tanguay_ZF_120hpf_EYE_legacy: (Legacy) Oregon State University Tanguay Lab 120 Hour Post-fertilization zebrafish Assay for Eye Malformation (AID 2283636).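 Note: binary presence or absence of eye malformation scored by brightfield in 120 hpf larvae.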 Put shortly: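 Binary brightfield scoring of eye defects at 120 hpf after static exposure from 6 hpf of single pronase-dechorionated wild-type embryos (28C, 0.64% DMSO). Non-mortality endpoints omitted where embryos died; fit vs DMSO.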

Assay [14] can be described thus: Tanguay_ZF_120hpf_SNOU_legacy: (Legacy) Oregon State University Tanguay Lab 120 Hour Post-fertilization zebrafish Assay for Snout Malformation (AID 2283637). Put shortly: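 Binary snout-malformation call at 120 hpf in wild-type 5D embryos, chorion removed by pronase, under static exposure from 6 hpf at 28C (0.64% DMSO). Embryos dying by 24 or 120 hpf excluded.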

Assay [15] is described as follows: Tanguay_ZF_120hpf_JAW_legacy: (Legacy) Oregon State University Tanguay Lab 120 Hour Post-fertilization zebrafish Assay for Jaw Malformation (AID 2283638). Put shortly:
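Dechorionated Tropical 5D wild-type zebrafish embryos, one per well, exposed statically from 6 hpf to 120 hpf at 28C in 0.64% DMSO. Jaw malformation was scored by brightfield microscopy as present or absent. It was not scored in dead embryos.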

Assay [16] in a line: Tanguay_ZF_120hpf_OTIC_legacy: (Legacy) Oregon State University Tanguay Lab 120 Hour Post-fertilization zebrafish Assay for Otic Vesicle Malformation (AID 2283639). In a few lines:
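Brightfield scoring at 120 hpf, binary present/absent; DMSO negative control, 5uM trimethyltin chloride positive control. Static exposure at 28C, final DMSO 0.64% (vol/vol). Dead embryos not scored for malformation.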

Assay [17] can be described thus: Tanguay_ZF_120hpf_PE_legacy: (Legacy) Oregon State University Tanguay Lab 120 Hour Post-fertilization zebrafish Assay for Pericardial Edema (AID 2283640). In a few lines: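 Tropical 5D wild-type zebrafish embryos were statically exposed until 120 hpf at 28C, with 0.64% DMSO final. Pericardial edema was scored by brightfield as present or absent; endpoints were not scored in dead embryos.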

Assay [18] is described as follows: Tanguay_ZF_120hpf_BRAI_legacy: (Legacy) Oregon State University Tanguay Lab 120 Hour Post-fertilization zebrafish Assay for Brain Malformation (AID 2283641). Put shortly: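 Tropical 5D wild-type zebrafish embryos exposed statically until 120 hpf at 28C, 0.64% DMSO final, sealed and dark. Brain malformation scored present/absent by brightfield at 120 hpf; dead embryos excluded. Trimethyltin chloride 5uM positive control.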

Assay [19] can be described thus: Tanguay_ZF_120hpf_SOMI_legacy: (Legacy) Oregon State University Tanguay Lab 120 Hour Post-fertilization zebrafish Assay for Somite Malformation (AID 2283647). Put shortly:
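Dechorionated Tropical 5D wild-type zebrafish embryos, one per well from 6 hpf, statically exposed at 28C to 120 hpf in 0.64% DMSO; somite malformation scored present/absent by brightfield; trimethyltin 5 uM positive control; dead embryos not scored.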

Assay [20] is described as follows: Tanguay_ZF_120hpf_PFIN_legacy: (Legacy) Oregon State University Tanguay Lab 120 Hour Post-fertilization zebrafish Assay for Pectoral Fin Malformation (AID 2283648).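 Note: each larva judged yes or no for fin defect by brightfield with dead larvae skipped.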 In a few lines:
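Pectoral fin malformation was recorded as a binary endpoint at 120 hpf in wild-type Tropical 5D larvae, which had been dechorionated and exposed statically from 6 hpf at 28C in 0.64% DMSO. Dead embryos were excluded.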

The structures appear in SMILES notation. Several values for one entry are separate records, joined by “and”; a condition that tells them apart may be missing. Identical values can stand only once. Results filed as inconclusive are left out. Where a structure was tested more than once in an assay, its records may differ in their call. Activity calls are given as the source filed them. Rule for the calls: active = hit-call score of the fitted dose curve at least 0.9, where 1 is the maximum; inconclusive = response in the unintended direction; inactive = score below 0.9.

Cellular tumor antigen p53 (Homo sapiens), sequence (P04637 whole entry, looked up): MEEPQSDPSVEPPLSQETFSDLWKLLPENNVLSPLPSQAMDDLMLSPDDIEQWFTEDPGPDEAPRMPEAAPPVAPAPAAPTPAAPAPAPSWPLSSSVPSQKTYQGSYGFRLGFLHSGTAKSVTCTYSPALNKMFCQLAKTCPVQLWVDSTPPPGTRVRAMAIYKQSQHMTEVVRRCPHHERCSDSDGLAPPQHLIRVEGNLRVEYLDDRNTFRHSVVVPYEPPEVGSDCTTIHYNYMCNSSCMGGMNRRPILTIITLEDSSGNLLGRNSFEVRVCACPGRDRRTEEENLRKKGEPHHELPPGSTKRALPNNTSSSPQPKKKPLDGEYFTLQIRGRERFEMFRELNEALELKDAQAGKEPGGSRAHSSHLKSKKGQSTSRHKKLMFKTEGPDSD

`C=CCCCCCCCCCC`: the call in assay [1], in [2], in [3], in assay [4], in assay [5] and in [6] was inactive. Further, the result in assay [7], in [8] and in [9] was inactive.

As to `CS(=O)(=O)OCCCCOS(C)(=O)=O`, the result in assay [1], in assay [2], in assay [3], in assay [4], in assay [5] and in assay [6] was inactive. Further, the compound was classed as inactive in [8], in assay [9], in assay [10], in assay [11], in [13] and in assay [14]. Further, the result in assay [15], in assay [16], in [17], in [18], in assay [19] and in [20] was inactive. In addition, the results for the AC50 in assay [4] and in [12] were 2.31e-05 µM (active) and 38.7 µM (active), respectively.

`O=C1OC(=O)c2c(Cl)c(Cl)c(Cl)c(Cl)c21`: the outcome in [1], in assay [2], in [3], in assay [4], in assay [5] and in [6] was inactive. The result in assay [7], in [8] and in assay [9] was inactive.

For the compound `CCCCCCCCC=CCCCCCCCC1=NCCN1CCO`, the AC50 in [1] was 16.1 µM (active); in assay [2] it was 46.1 µM (active); in assay [4], 77.4 µM (active); in assay [5] it was 87.1 µM (active); in assay [6], 86.4 µM (active); in assay [9], 87.8 µM (active). Besides, the outcome in assay [3], in assay [7] and in assay [8] was inactive.

Regarding `COc1ccc(CCN2CCC(Nc3nc4ccccc4n3Cc3ccc(F)cc3)CC2)cc1`, the compound was classed as inactive in assay [1] and in assay [4]. The AC50 in [2] was 15.2 µM (active) and 38.9 µM (active); in [3] it was 31.1 µM (active) and 43.8 µM (active); in assay [4], 15.2 µM (active); in assay [5] it was 37.5 µM (active); in [6], 14.4 µM (active) and 23 µM (active); in [7] it was 38.8 µM (active) and 42.9 µM (active). For the same compound, the AC50 is 25.7 µM (active) and 40.5 µM (active) in [8]; 32.5 µM (active) and 43.3 µM (active) in assay [9].

As for `CC(=O)CC(=O)Nc1ccc(C)cc1C`, the outcome in assay [1], in assay [2], in assay [3], in [4], in assay [5] and in assay [6] was inactive. Besides, in assay [8], the compound was called inactive.

As to `CCCCCCOCCOCCO`, the compound was classed as inactive in assay [1].

As for `Nc1ccc2c(O)cc(S(=O)(=O)O)cc2c1`, the result in [1], in [2], in [4], in assay [5], in assay [6] and in [8] was inactive. The AC50 in [3] is 23.1 µM (active) and 18.3 µM (active); in assay [5], 12.9 µM (active); in assay [7] it was 33.1 µM (active) and 21.3 µM (active); in assay [9], 46.1 µM (active) and 16 µM (active).

On to `CN(C)CCOc1ccc(/C(=C(/CCCl)c2ccccc2)c2ccccc2)cc1`, for which the AC50 was 24.6 µM (active) in [1]; 58.1 µM (active) in [2]; 74.9 µM (active) in assay [3]; 49.8 µM (active) and 37 µM (active) in [6]; 59.8 µM (active) in assay [8]; 72.9 µM (active) and 39 µM (active) in assay [9]. Also, the call in assay [2], in assay [3], in assay [5] and in [8] was inactive.
